Compound activity (PubChem BioAssay)
AmpC detergent – AmpC beta-lactamase inhibition with detergent present; P00811; hit rate 0.041% among 370,000; Potency, µM (highest dose often 114 µM), hits mostly inhibitors; AmpC hydrolysis of nitrocefin, absorbance 480 nm, 0.01% Triton; also: nearly all actives have a fitted effect of over 25% in size
Target sequence (P00811 whole entry, looked up): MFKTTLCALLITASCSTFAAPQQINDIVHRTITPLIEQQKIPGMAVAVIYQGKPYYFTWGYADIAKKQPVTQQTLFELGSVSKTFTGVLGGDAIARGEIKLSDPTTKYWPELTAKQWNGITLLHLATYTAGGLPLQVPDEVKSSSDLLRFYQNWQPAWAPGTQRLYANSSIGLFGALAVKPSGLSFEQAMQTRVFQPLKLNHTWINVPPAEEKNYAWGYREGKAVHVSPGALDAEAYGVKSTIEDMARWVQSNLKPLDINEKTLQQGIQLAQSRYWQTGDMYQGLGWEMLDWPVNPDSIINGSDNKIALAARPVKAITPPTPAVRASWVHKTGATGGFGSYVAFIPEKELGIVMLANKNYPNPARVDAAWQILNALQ
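20 mM phosphate pH 7.0 + 0.01% (detergent screen) or 0.0001% Triton X-100; 5.3 nM AmpC reagent; cpd preinc 15 min RT; nitrocefin (800 uM stock) to start; A480 q20 s × 4 min; Activity was normalised to no-enzyme and no-compound control wells.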
NS1 inh – inhibitors of influenza NS1 protein function; Potency, µM (top dose mostly 46.1 µM); hit rate 0.4% among 270,000; AID 2326; calls by dose curve; also: actives are rising curves; nearly all actives have a fitted effect of over 50% in size
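Recovery from NS1-induced slow growth read by OD600 in budding yeast switched to galactose assay medium (pH 6.0, -URA) at 1:100 dilution. Compound 23 nl per well; the matching strain lacking NS1 serves as control.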
AmpC inh no detg – blocks E. coli AmpC beta-lactamase in detergent-free assay | AmpC nitrocefin hydrolysis, absorbance 480 nm, 0.0001% Triton | AID 485341 | Potency, µM (titrated, usually from 57.1 µM), actives largely listed as inhibitors | hit rate 0.52% among 330,000 | P00811; also: nearly all actives have a fitted effect of over 20% in size
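AmpC (5.3 nM in the dispensed reagent) in 20 mM phosphate pH 7.0 with 0.01% (detergent screen) or 0.0001% Triton X-100 was preincubated with compounds for 15 min at room temperature. Nitrocefin was then added from an 800 uM solution, and hydrolysis was followed at 480 nm.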
FBPA Giardia inh – inhibitors of Giardia lamblia fructose-1,6-bisphosphate aldolase. hit rate 0.71% among 290,000. AID 2451. A8B2U2. Potency, µM (doses to about 59.6 µM), most hits filed as inhibitors. purified Giardia FBPA; also: nearly all actives have a fitted effect of over 55% in size
Target sequence (A8B2U2 whole entry, looked up): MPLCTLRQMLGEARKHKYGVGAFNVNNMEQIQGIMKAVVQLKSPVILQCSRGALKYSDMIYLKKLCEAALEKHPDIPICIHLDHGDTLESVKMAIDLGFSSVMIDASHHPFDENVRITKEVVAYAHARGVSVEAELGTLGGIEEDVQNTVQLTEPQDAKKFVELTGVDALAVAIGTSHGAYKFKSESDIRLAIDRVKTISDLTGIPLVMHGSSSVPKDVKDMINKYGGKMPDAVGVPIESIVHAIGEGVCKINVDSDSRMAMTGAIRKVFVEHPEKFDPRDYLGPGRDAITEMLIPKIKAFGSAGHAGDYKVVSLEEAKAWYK
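Giardia FBPA (40 nM reagent) was preincubated 10 min at RT with compound (up to 57.5 uM final), then substrate plus GAPDH/TPI/NAD/arsenate coupling system with diaphorase/resazurin was added; resorufin fluorescence (525/598 nm) was read after 20 min.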
SARS PLpro yeast-1 – inhibitors of SARS-CoV papain-like protease in yeast. Potency, µM (highest dose often 32.9 µM), usual class: activators. hit rate 0.19% among 330,000. S. cerevisiae expressing SARS-CoV PLpro, growth rescue. AID 485353; calls by dose curve; also: nearly all actives have a fitted effect of over 55% in size
SARS PLpro yeast-2 – Validates SARS-CoV PLpro inhibitor hits in yeast | calls only | shares compounds with SARS PLpro yeast-1 | hit rate 19% among 1,000 | AID 652038 | yeast expressing SARS-CoV PLpro, growth phenotype rescue; call rule not given here
Hits are given with their value; n = inactive; u = inconclusive; x = no result shown; + = active, no number; [ ] = dose if it differs, or a comment. Only some compounds are listed: those with a hit (about 1.4% of all), similar ones and a draw of the others. Unless noted, calls follow the shape of the dose curve; as a rule, active = well fitted curve in the direction sought with a large enough effect; inconclusive = small, poorly fitted or top-dose-only effect, or another doubt; inactive = no such curve, though single readings can be large; an effect the other way counts as inactive or inconclusive.

SMILES	AmpC detergent	NS1 inh	AmpC inh no detg	FBPA Giardia inh	SARS PLpro yeast-1	SARS PLpro yeast-2
COc1ccc(C2=CCN3CCCCC3C2)c(-c2ccc(OC)c(OC)c2)c1 (stereo not given)	x	x	n	x	n	x
COC(=O)Cn1c(CN2CCOCC2)nc2c1c(=O)n(C)c(=O)n2C	n	n	n	n	u	n
O=C(Nc1ccc(F)cc1)C(c1ccccc1)N1CCN(S(=O)(=O)c2ccccc2)CC1 (stereo not given)	n	n	n	n	u	n
O=C(NCC(c1cccnc1)N1CCN(c2ccccc2F)CC1)C1CCCCC1 (stereo not given)	n	n	n	n	u	n
O=C(COC(=O)c1ccc2ncsc2c1)Nc1ncc(Cl)cc1Cl	n	n	n	n	22.4µM	n
CCS(=O)(=O)N1CCN(S(=O)(=O)c2ccc(Cl)s2)CC1	n	n	n	x	n	x
CC(NC(=O)c1cccs1)C(c1cccs1)N1CCN(Cc2ccccc2)CC1 (stereo not given)	n	n	n	n	n	x
CC(C)(C)c1nnc(N/N=C/c2ccccc2O)n(N)c1=O	n	n	n	n	3.16µM	n
CC1(C)CC(=O)C(C=NCCO)=C(O)C1	u	n	n	n	n	x
CCN=c1scc(C)n1/N=C/c1cc(Br)c(O)c(Br)c1	n	x	n[11.4 µM]	n	n	x
CCCCOC(=O)C[N+](C)(C)CCOC1CC2CCC1(C)C2(C)C (stereo not given)	n	n	n	n	x	n
COc1cccc(NC(=O)Cn2cnc3c(oc4nc5c(cc43)CCCC5)c2=O)c1	n	n	n	x	u	u
O=C(N/N=C/c1cc(Cl)ccc1O)C(=O)Nc1ccccc1OC(F)(F)C(F)F	n	n	n	n	2µM	n
Cc1cc(/C=N/n2c(COc3ccccc3C)nc3ccccc3c2=O)c(O)c([N+](=O)[O-])c1	n	u	n	n	3.55µM	+
Cc1ccccc1CC(=O)NCCN1CCCCC1	n	n	n	n	n	x
O=C(COc1nsnc1N1CCOCC1)N/N=C/c1ccccc1O	n	n	n	n	u	n
C=C1CC2C=C(NC(C)=O)CC(C1)C2 (stereo not given)	n	n	n	n	u	n
Cc1ccc(C(O)(C(=O)NNc2ccc3ccccc3n2)c2ccc(C)cc2)cc1	u	n	n	n	u	n
C=CCc1cc(OC)ccc1OCCN(C)Cc1ccccc1	n	n	n	u	u	n
COc1ccc(CCNC(=O)CCCn2c(=O)c3ccccc3n(CC(=O)Nc3ccccc3C)c2=O)cc1OC	n	x	x	x	x	x
CC(=O)Nc1ccc(C(=O)NC2CCSc3ccccc32)cc1 (stereo not given)	n	n	n	n	n	x
CCN(CC)S(=O)(=O)c1ccc(N2CCOCC2)c(NC(=O)c2ccccc2)c1	n	n	n	n	n	x
CC/C(CC(c1ccccc1)c1c(O)c2ccccc2oc1=O)=N\NC(N)=S (stereo not given)	u	n	n	u	12.6µM	n
c1ccc2c(c1)OCC(C1=NCCN1)O2 (stereo not given)	n	n	n	n	n	x
C=CCSc1ccsc1C(=O)O	u	n	n	n	n	x
SMILES	AmpC detergent	NS1 inh	AmpC inh no detg	FBPA Giardia inh	SARS PLpro yeast-1	SARS PLpro yeast-2
COc1cccc(Cn2cc(C(=O)c3ccc(Cl)cc3)c(=O)c3ccccc32)c1	n	x	x	x	x	x
CCN1CCN(C(=S)Nc2ccsc2C(=O)OC)CC1	n	x	n	n	n	x
CCC(C)NC(=O)c1ccc2c(c1)N(Cc1ccccc1)C(=O)c1ccccc1S2(=O)=O (stereo not given)	n	x	x	x	x	x
CC(C)CC(=O)NN(C)c1nc(-c2ccccc2)nnc1C(F)(F)F	n	n	n	n	u	n
Cc1ccc2[nH]c3c(NCCN4CCOCC4)ncnc3c2c1	n	n	n	n	n	x
O=C(Cc1csc(N2CCOCC2)n1)N/N=C/c1ccc(O)c(O)c1O	n	x	n	7.92µM	10µM	n
CC(C)c1nc2oc3c(=O)[nH]cnc3c2c2c1CCC2	u	n	n	n	n	x
Cc1ccc(C(=O)NC(NC(=S)Nc2ccc(S(N)(=O)=O)cc2)C(Cl)(Cl)Cl)cc1 (stereo not given)	u	n	n	n	n	x
O=C(N/N=C/c1ccc(OC(F)F)cc1OC(F)F)c1ccc(Br)cc1	n	n	n	n	x	n
COc1cccc(C2/C(=C(\O)c3ccc4c(c3)OCCO4)C(=O)C(=O)N2Cc2cccnc2)c1 (stereo not given)	n	n	n	x	u	n
Cc1ccc2c(c1)-c1nc3ccccc3cc1C2=NC1CCCCC1	n	n	n	n	u	n
O=C(NCC(c1cccnc1)N1CCN(c2ccc(F)cc2)CC1)C1CCCCC1 (stereo not given)	n	n	n	n	n	x
CCCCCN(C(=O)NC(=O)Nc1ccc(C)cc1)S(=O)(=O)c1ccccc1	n	n	n	n	3.16µM	n
Cc1ccc(C(=O)CNc2ccc(C)c(Cl)c2)cc1	n	n	n	n	u	u
CC(C)CC(=O)Nc1ccc(C(=O)Cn2nc(C(=O)O)c3ccccc3c2=O)cc1	u	n	n	n	12.6µM	n
Fc1cccc(Cl)c1/C=N/n1c(-c2cccnc2)n[nH]c1=S	n	x	n	n	n	x
Cc1ccc(-c2noc(COc3ccc4c(c3)OCO4)n2)cc1	n	n	n	n	12.6µM	n
CCN(CC)c1ccc(/C=N/Nc2nc(C)cc(=O)[nH]2)c(O)c1	u	n	n	n	4.47µM	n
O=C(CSc1nnnn1Cc1ccccc1)c1ccccc1	n	n	n	n	n	x
CCC(=O)Nc1ccccc1C(=O)OCC(=O)c1ccc2ccccc2c1	n	n	n	n	n	x
CCc1ccccc1NC(=O)CN1CCN(C(=O)c2ccc(OCc3cn4ccccc4n3)cc2)CC1	n	x	n	x	u	n
COc1cc([N+](=O)[O-])cc(/C=N/NC(=O)Cn2cncn2)c1O	n	n	n	u	n	x
Cc1cc(C(=O)N/N=C/c2cc(Br)cc([N+](=O)[O-])c2O)c2ccccc2n1	n	n	n	u	1.78µM	n
C=CCc1cccc(/C=N/NC(=O)CCCNc2ccc(C)cc2)c1O	n	n	n	n	14µM	+
O=C(O)CSc1c(-c2ccccc2)c2cc(Cl)ccc2[nH]c1=O	n	n	n	n	u	n
O=C(C[C@H]1C/C=C\CC[C@@H](Cc2ccc(F)cc2)C(=O)O[C@@H](c2ccccc2)CNC1=O)N[C@H](CO)Cc1ccccc1	x	x	n	x	n	x
